# Measured values as given in ChEMBL document CHEMBL4513146, “CO-ADD screening of Karazin Kharkiv National University (Ukraine) compounds”.
# Entries with a potency or affinity are not part of this list.
# Tested on: Staphylococcus aureus
# Details: Concentration 32 ug.mL-1;; ASSAY_TEST Inhibition of Bacterial Growth; detection method Absorption (OD600); MEDIA CAMHB; plate type 384well; NBS; CORNING #3640; time 18 hr
row,SMILES,Inhibition
1,COc1ccc(NC(=O)Cn2nc3c(Sc4ccccc4)nccn3c2=O)cc1OC,-8.9%
2,Cc1ccc(NC(=O)Cn2nc3ccc(SC(C)(C)C)nn3c2=O)c(C)c1,13%
3,COC(=O)c1ccc(NC(=O)Cn2nc3c(N4CCOCC4)nccn3c2=O)cc1,12.61%
4,Cc1nnc2ccc(S(=O)(=O)N(Cc3ccccc3F)c3cccc(Cl)c3)cn12,2.13%
5,Cc1ccc(-c2ccc3nn(Cc4ccc(N5CCCC5=O)cc4)c(=O)n3n2)cc1,5.05%
6,O=c1n(Cc2ccc3c(c2)OCO3)nc2ccc(-c3ccccc3)nn12,12.41%
7,O=C(Cn1nc2c3cc(-c4ccc(F)cc4)nn3ccn2c1=O)N1CCCc2ccccc21,-1.84%
8,O=C(Cn1nc2c3sc(N4CCCC4)nc3ncn2c1=O)Nc1ccccc1Cl,4.77%
9,O=C(CSc1nnc2c(=O)n(Cc3ccc(F)cc3)ccn12)NC1CCCC1,13.37%
10,Cc1cc(C)cc(N(Cc2cccc(Cl)c2)S(=O)(=O)c2cccn3cnnc23)c1,7.13%
11,O=C(Cn1nc2c(N3CCOCC3)nccn2c1=O)NCc1ccccc1Cl,17.61%
12,CCc1nnc2c(S(=O)(=O)N(Cc3cccc(OC)c3)c3ccccc3)cccn12,13.09%
13,CSc1cccc(NC(=O)Cn2c(=O)c3nnc(C)n3c3ccccc32)c1,-2.91%
14,COc1cccc(CN(c2ccc(F)cc2)S(=O)(=O)c2cccn3cnnc23)c1,-5.01%
15,Cc1ccc(NC(=O)Cn2nc3c4c5c(sc4ncn3c2=O)CCCC5)cc1C,0.13%
16,COc1ccc(CN(c2ccc(OC)cc2)S(=O)(=O)c2ccc3nnc(C)n3c2)cc1,4.23%
17,CCOC(=O)c1ccc(NC(=O)Cn2nc3ccc(SCc4ccc(Cl)cc4)nn3c2=O)cc1,-0.24%
18,Cc1ccccc1N1CCN(c2nccn3c(=O)n(CC(=O)NCc4cc(F)cc(F)c4)nc23)CC1,9.65%
19,Cc1cccc(C)c1NC(=O)CSc1nnc2c3cc(-c4ccc(F)cc4)nn3ccn12,-13.2%
20,COC(=O)c1ccc(NC(=O)Cn2nc3ccc(C(=O)NCc4ccccc4)cn3c2=O)cc1,12.92%

row,SMILES,Inhibition
1,CCOc1ccc(-n2ccn3c(SCC(=O)Nc4cc(F)ccc4F)nnc3c2=O)cc1,-3.91%
2,COc1ccc(Cn2nc3ccc(-c4ccc(Cl)cc4)nn3c2=O)cc1F,12.92%
3,COc1ccc(NC(=O)Cn2nc3c(N4CCCC4)nccn3c2=O)cc1Cl,12.62%
4,Cc1cccc(NC(=O)Cn2nc3ccc(-c4ccc(C)c(C)c4)nn3c2=O)c1,-13.22%
5,O=c1c2sccc2n2c(=O)n(Cc3ccccc3Cl)nc2n1Cc1cccs1,-1.31%
6,O=C(Cn1nc2c(Sc3cccc(F)c3)nccn2c1=O)Nc1ccc(Br)cc1,3%
7,CC(C)CCn1c(=O)c2ccc(C(=O)NC3CCCCC3)cc2n2c(=O)n(CC#N)nc12,5.76%
8,COc1ccc(CNC(=O)Cn2nc3c(N4CCN(c5ccccc5)CC4)nccn3c2=O)cc1,21.01%
9,CCOc1ccc(-n2ccn3c(SCC(=O)Nc4ccc5c(c4)OCCO5)nnc3c2=O)cc1,4.27%
10,O=c1c2nn(Cc3c(F)cccc3Cl)c(=O)n2ccn1-c1ccccc1,-4.83%
11,CCOC(=O)c1ccccc1NC(=O)Cn1nc2c(Sc3ccccc3)nccn2c1=O,8.61%
12,COc1cccc(-n2ccn3c(SCC(=O)NCc4ccco4)nnc3c2=O)c1,13.02%
13,COc1cc(NC(=O)Cn2nc3c(Oc4ccccc4)nccn3c2=O)cc(OC)c1,11.4%
14,COc1ccc(OC)c(NC(=O)Cn2nc3c(SCc4ccc(Cl)cc4)nccn3c2=O)c1,-7.47%
15,O=C(Cn1nc2c(SC3CCCCC3)nccn2c1=O)Nc1ccccc1Br,-0.6%
16,COc1ccc(NC(=O)Cn2nc3nc(N4CCOCC4)ccn3c2=O)cc1F,-2.35%
17,COc1ccccc1NC(=O)Cn1nc2c(SCc3ccc(Cl)cc3)nccn2c1=O,2.82%
18,C=Cc1ccc(CN(c2cccc(Cl)c2)S(=O)(=O)c2cccn3c(C)nnc23)cc1,-18.32%
19,Cc1ccc(NC(=O)CSc2nc3ccccc3n3c(C(C)C)nnc23)c(Cl)c1,-3.19%

# Tested on: Escherichia coli
# Details: Concentration 32 ug.mL-1;; ASSAY_TEST Inhibition of Bacterial Growth; detection method Absorption (OD600); MEDIA CAMHB; plate type 384well; NBS; CORNING #3640; time 18 hr
row,SMILES,Inhibition
1,COc1ccc(NC(=O)Cn2nc3c(Sc4ccccc4)nccn3c2=O)cc1OC,-5.11%
2,Cc1ccc(NC(=O)Cn2nc3ccc(SC(C)(C)C)nn3c2=O)c(C)c1,-1.14%
3,COC(=O)c1ccc(NC(=O)Cn2nc3c(N4CCOCC4)nccn3c2=O)cc1,0.79%
4,Cc1nnc2ccc(S(=O)(=O)N(Cc3ccccc3F)c3cccc(Cl)c3)cn12,-7.6%
5,Cc1ccc(-c2ccc3nn(Cc4ccc(N5CCCC5=O)cc4)c(=O)n3n2)cc1,-5.45%
6,O=c1n(Cc2ccc3c(c2)OCO3)nc2ccc(-c3ccccc3)nn12,-0.49%
7,O=C(Cn1nc2c3cc(-c4ccc(F)cc4)nn3ccn2c1=O)N1CCCc2ccccc21,-5.07%
8,O=C(Cn1nc2c3sc(N4CCCC4)nc3ncn2c1=O)Nc1ccccc1Cl,-9.42%
9,O=C(CSc1nnc2c(=O)n(Cc3ccc(F)cc3)ccn12)NC1CCCC1,-4.53%
10,Cc1cc(C)cc(N(Cc2cccc(Cl)c2)S(=O)(=O)c2cccn3cnnc23)c1,-3.73%
11,O=C(Cn1nc2c(N3CCOCC3)nccn2c1=O)NCc1ccccc1Cl,4.36%
12,CCc1nnc2c(S(=O)(=O)N(Cc3cccc(OC)c3)c3ccccc3)cccn12,-2.65%
13,CSc1cccc(NC(=O)Cn2c(=O)c3nnc(C)n3c3ccccc32)c1,2.47%
14,COc1cccc(CN(c2ccc(F)cc2)S(=O)(=O)c2cccn3cnnc23)c1,-3.63%
15,Cc1ccc(NC(=O)Cn2nc3c4c5c(sc4ncn3c2=O)CCCC5)cc1C,-5.89%
16,COc1ccc(CN(c2ccc(OC)cc2)S(=O)(=O)c2ccc3nnc(C)n3c2)cc1,-1.31%
17,CCOC(=O)c1ccc(NC(=O)Cn2nc3ccc(SCc4ccc(Cl)cc4)nn3c2=O)cc1,-11.17%
18,Cc1ccccc1N1CCN(c2nccn3c(=O)n(CC(=O)NCc4cc(F)cc(F)c4)nc23)CC1,-0.75%
19,Cc1cccc(C)c1NC(=O)CSc1nnc2c3cc(-c4ccc(F)cc4)nn3ccn12,-12.65%
20,COC(=O)c1ccc(NC(=O)Cn2nc3ccc(C(=O)NCc4ccccc4)cn3c2=O)cc1,-2.38%

row,SMILES,Inhibition
1,CCOc1ccc(-n2ccn3c(SCC(=O)Nc4cc(F)ccc4F)nnc3c2=O)cc1,1.2%
2,COc1ccc(Cn2nc3ccc(-c4ccc(Cl)cc4)nn3c2=O)cc1F,0.48%
3,COc1ccc(NC(=O)Cn2nc3c(N4CCCC4)nccn3c2=O)cc1Cl,-0.96%
4,Cc1cccc(NC(=O)Cn2nc3ccc(-c4ccc(C)c(C)c4)nn3c2=O)c1,-14.87%
5,O=c1c2sccc2n2c(=O)n(Cc3ccccc3Cl)nc2n1Cc1cccs1,-2.76%
6,O=C(Cn1nc2c(Sc3cccc(F)c3)nccn2c1=O)Nc1ccc(Br)cc1,-5.66%
7,CC(C)CCn1c(=O)c2ccc(C(=O)NC3CCCCC3)cc2n2c(=O)n(CC#N)nc12,-7.09%
8,COc1ccc(CNC(=O)Cn2nc3c(N4CCN(c5ccccc5)CC4)nccn3c2=O)cc1,2.9%
9,CCOc1ccc(-n2ccn3c(SCC(=O)Nc4ccc5c(c4)OCCO5)nnc3c2=O)cc1,-9.56%
10,O=c1c2nn(Cc3c(F)cccc3Cl)c(=O)n2ccn1-c1ccccc1,2.37%
11,CCOC(=O)c1ccccc1NC(=O)Cn1nc2c(Sc3ccccc3)nccn2c1=O,-3.65%
12,COc1cccc(-n2ccn3c(SCC(=O)NCc4ccco4)nnc3c2=O)c1,-1.73%
13,COc1cc(NC(=O)Cn2nc3c(Oc4ccccc4)nccn3c2=O)cc(OC)c1,1.31%
14,COc1ccc(OC)c(NC(=O)Cn2nc3c(SCc4ccc(Cl)cc4)nccn3c2=O)c1,-4.33%
15,O=C(Cn1nc2c(SC3CCCCC3)nccn2c1=O)Nc1ccccc1Br,-5.42%
16,COc1ccc(NC(=O)Cn2nc3nc(N4CCOCC4)ccn3c2=O)cc1F,-9.58%
17,COc1ccccc1NC(=O)Cn1nc2c(SCc3ccc(Cl)cc3)nccn2c1=O,-8%
18,C=Cc1ccc(CN(c2cccc(Cl)c2)S(=O)(=O)c2cccn3c(C)nnc23)cc1,-14.37%
19,Cc1ccc(NC(=O)CSc2nc3ccccc3n3c(C(C)C)nnc23)c(Cl)c1,-0.25%
